Compounds with a hit are over-represented: about 2.4% of the library has one in this group of screens.
CHO-K1 Ca PAM: M1 PAM counterscreen hit in parental CHO-K1 cells. activation, % at 3 µM. actives 0.02% (n = 360,000). ATP EC20, Fluo-8 calcium fluorescence; 0% at ATP EC20, 100% at ATP max;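 active = activation above the run cutoff, the mean activation of all test compounds plus 3 SD, cut at about 40% in these data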;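 note: peak over basal fluorescence ratio in a 140 s read after ATP addition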
CHRM1 PAM: human CHRM1 positive allosteric modulation; P11229; CHO-K1 hM1, Fluo-8 calcium fluorescence, ACh EC20; 0% = ACh EC20, 100% = maximal ACh; activation, % at 3 µM; actives 0.088% (n = 360,000); AID 588819; in the data active = activation above about 19%, passing the limit was not always enough
Target sequence (P11229 whole entry, looked up): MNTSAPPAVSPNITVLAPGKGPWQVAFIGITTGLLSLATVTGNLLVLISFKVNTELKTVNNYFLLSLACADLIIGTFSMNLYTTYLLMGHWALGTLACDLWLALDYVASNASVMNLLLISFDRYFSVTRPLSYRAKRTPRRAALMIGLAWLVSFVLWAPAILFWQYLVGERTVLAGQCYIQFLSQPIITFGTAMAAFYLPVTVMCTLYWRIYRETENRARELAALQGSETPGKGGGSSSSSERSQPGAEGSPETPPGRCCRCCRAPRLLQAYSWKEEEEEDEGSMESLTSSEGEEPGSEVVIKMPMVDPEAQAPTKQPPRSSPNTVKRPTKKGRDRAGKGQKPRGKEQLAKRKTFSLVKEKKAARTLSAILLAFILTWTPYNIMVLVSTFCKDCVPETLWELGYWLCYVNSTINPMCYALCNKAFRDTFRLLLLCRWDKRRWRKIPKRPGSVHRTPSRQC
M1 antag: antagonists of human M1 muscarinic receptor; CHO-K1 hM1, Fluo-8 calcium fluorescence, ACh EC80 antagonist; actives 1.3% (n = 360,000); inhibition, % at 3 µM; AID 588852;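 active = percent inhibition above its own plate's cutoff, namely the mean of that plate's compound wells plus 3 SD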;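 note: peak over basal fluorescence ratio during 140 s after agonist addition; 0% = ACh EC80 plus DMSO and 100% = DMSO alone without agonist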
CHRM1 agonist: agonists of human M1 muscarinic receptor; P11229; CHO-K1 hM1, Fluo-8 calcium fluorescence, agonist mode; 0% DMSO, 100% acetylcholine EC100; activation, % at 3 µM; actives 0.33% (n = 360,000); AID 588814;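 active = activation above the run's mean compound activation plus 3 SD, cut at about 16% in these data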;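 note: peak over basal fluorescence ratio within a 140 s kinetic read after compound addition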
CHO-K1 Ca ag: nonselective activator or artifact in parental CHO-K1 cells; actives 0.48% (n = 360,000); Fluo-8 calcium fluorescence; scaled to maximal ATP response, vehicle zero; activation, % at 3 µM; AID 602248; in the data active = activation above about 15%;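 note: untransfected CHO-K1 host cells lacking M1 receptor as counterscreen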
CHO-K1 Ca antag: M1 antagonist counterscreen hit in parental CHO-K1 cells | ATP-induced calcium, Fluo-8 fluorescence | inhibition, % at 3 µM | actives 0.6% (n = 360,000) | AID 602250;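 active = inhibition above a per-plate cutoff, the plate's mean sample inhibition plus 3 SD, cut at about 24% in these data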;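 note: 0% = DMSO plus EC80 ATP and 100% = DMSO alone without ATP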
Active calls of the source: *.

SMILES	CHO-K1 Ca PAM	CHRM1 PAM	M1 antag	CHRM1 agonist	CHO-K1 Ca ag	CHO-K1 Ca antag
CCC(C)N(C)Cc1cccc(C2(O)CCN(S(=O)(=O)c3ccc(F)c(C)c3)CC2)c1 (stereo not given)	5	-27	81*	-11	0	-13
Fc1ccc(N2CCN(C(=S)NCc3ccco3)CC2)cc1	9	-8	-4	-8	2	-6
CC(=O)N1CCN(CC(=O)NC(=O)Nc2ccc3c(c2)OCCO3)CC1	-21	0	11	-6	0	6
COc1ccc(CC(=O)NC(C)c2nnc(SCC(=O)Nc3nc(C)cs3)n2C)cc1 (stereo not given)	-6	9	5	-4	0	31*
CCCOC(=O)c1ccc(Oc2coc3c(CN(CC)CC)c(O)ccc3c2=O)cc1	-5	-26	89*	-11	0	3
O=C(Nc1ccn(CCCN2CCN(c3ccccc3)CC2)c(=O)n1)OCc1ccccc1	11	-9	0	-2	2	-8
Cc1c(F)cccc1NS(=O)(=O)c1ccc(N2CCCC2=O)cc1	14	8	-1	-4	0	-9
COc1ccc(C(CCNCc2ccc(N(C)C)cc2)C(C)C)cc1 (stereo not given)	-28	-16	39*	-1	7	28*
OCCN1CCN(CCCN2c3ccccc3CCc3ccccc32)CC1	21	-19	13	-6	2	-13
CCc1nc2ccc(C(=O)NCCCN(C)C)cn2c1N(C)CCCc1ccccc1	21	-12	10	-7	3	-1
CCOC(=O)N1CCC(NC(=O)c2ccc(Cl)cc2)CC1	2	5	-4	-1	0	-1
CC(=O)CC(=O)Nc1ccn(-c2ccccc2)n1	-9	-4	16	3	0	27*
COc1cc(C(=O)NC(=S)Nc2ccc3c(c2)OCO3)cc(OC)c1OC	18	4	-6	-4	1	-6
COc1cc(OC)cc(-c2c(-c3ccsc3)c3cc(Br)ccc3n2C)c1	-18	14	-5	6	0	8
O=C(Nc1ccc(Cl)cc1)N1CCC(c2nc(-c3ccccc3Cl)no2)CC1	6	-17	20*	0	6	10
COc1ccccc1C(=O)Nc1nc2ccccc2s1	15	-17	31*	-6	1	-3
FC(F)(F)c1cc(CCN2CCNC[C@@H]2c2ccccc2)cc(C(F)(F)F)c1	-11	-3	9	-4	1	-4
CCOc1ccc(S(=O)(=O)N(C)CC(=O)N2CCN(CC)CC2)cc1	4	4	1	-5	0	-6
COc1ccc(N2CCN(CCCNC(=O)C3CCC(CNc4nc(=S)[nH]c5ccccc45)CC3)CC2)cc1 (stereo not given)	2	4	-3	-7	5	-13
OC[C@H]1O[C@@H](n2cnc3c(NCc4ccco4)ncnc32)[C@H](O)[C@@H]1O	4	-15	-14	35*	0	-4
Cc1ccc(-c2c(C(=O)N/N=C/c3ccoc3)nnn2-c2nonc2N)cc1	-22	12	-9	4	0	-6
COc1ccccc1Cc1c(-c2ccc(C#N)cc2)nc2c3ccccc3ccn12	-9	-5	9	-3	0	5
CCCN1CCN(C(=O)c2ccc(-c3ccc([N+](=O)[O-])cc3)o2)CC1	-6	-3	1	-8	0	-9
CN1OC[C@@H]2CN(S(=O)(=O)c3cccc4ccccc34)[C@H](c3ccc(-c4ccccc4)cc3)C[C@@H]21	7	25*	-34	5	0	-11
COCCNC(=S)N(CCCO)Cc1cc2cc3c(cc2[nH]c1=O)OCCO3	-20	-7	16	-2	0	26*
O=C(Nc1ccc(Cl)c(Cl)c1)Nc1ccon1	-20	-15	24*	4	11	20
CNC(=O)c1ccc(NC(=O)C2CCN(S(=O)(=O)c3cccc(C(F)(F)F)c3)CC2)cc1	-19	-13	30*	-3	0	13
COc1cccc(CNC(=O)C2(C)CCCCN2C)c1 (stereo not given)	18	16	-20	-9	1	-8
CCc1nc2ccc(C(=O)Nc3cccc(OC)c3)cn2c1N(C)CCCc1ccccc1	9	-3	-3	-9	0	6

Screens from PubChem.
